# Measured values reported in PubChem BioAssay AID1259313 (Sanford-Burnham Center for Chemical Genomics, 2017).
# Screen size: about 340,000 compounds; about 8,500 (2.5%) were called active.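 Rule for the calls: active = melting temperature shift of at least 10% of the positive control shift, at one fixed dose; inactive = the rest.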 This excerpt belongs to a sample that is enriched for actives.
# Test system: Glutamate receptor ionotropic, NMDA 3A (GRIN3A) ligand-binding domain
# Assay: binders of NR3A ligand-binding domain, primary screen, biophysical, differential scanning fluorimetry, uHTS (AID 1259313)
# Settings: NR3A LBD differential scanning fluorimetry, at 25 µM, hits give high values
row,SMILES,Tm shift relative to glycine control
1,COc1cccc(N2C(=O)NC(=O)/C(=C\c3ccc([N+](=O)[O-])s3)C2=O)c1,-7.7% (inactive)
2,O=C1NC(=O)N(Cc2ccco2)C(=O)/C1=C\c1ccc(-c2ccc(F)cc2)o1,0.53% (inactive)
3,O=C(Nc1cccc2ccccc12)N1CCC2(CC1)OCCO2,0% (inactive)
4,CCCCCCCCCCCCn1ccc(=N)cc1,20.8% (active)
5,CC[N+]1(C)CCCC(OC(=O)C(O)(c2ccccc2)c2ccccc2)C1 (stereo not given),1.89% (inactive)
6,CCNc1nc2[nH]c(=O)c3c(c2s1)OC(N)=C(C#N)C3c1cccs1 (stereo not given),1.75% (inactive)
7,CCN1C(=O)C(=Cc2c(C)n(CC(=O)NCC3CCCO3)c3ccccc23)C(=O)N(CC)C1=S (stereo not given),0.27% (inactive)
8,O=C(COC(=O)c1ccccc1)Nc1ccc(Cl)cc1C(=O)c1ccccc1,12.2% (active)
9,Cc1cc(N2C(=O)C3CCCN3C2c2ccc(Cl)c(Cl)c2)no1 (stereo not given),0.27% (inactive)
10,O=C(CCNS(=O)(=O)c1ccccc1)Nc1ccc(Cl)cc1C(=O)c1ccccc1,-5.82% (inactive)
11,CN1CCN(C(=S)SCC(=O)Nc2ccc(Cl)cc2C(=O)c2ccccc2)CC1,3.94% (inactive)
12,CC1=C(C(=O)Nc2ccccc2)S(=O)(=O)CCO1,0.53% (inactive)
13,COCCNC(=O)CN1C2CCC1CC(O)(c1cccnc1)C2 (stereo not given),0.09% (inactive)
14,CCN1C(=O)NC(=O)C2(CCCC2)C1=O,1.88% (inactive)
15,COc1ccc(N2C(=O)/C(=C/c3ccco3)C(=O)NC2=S)cc1,10.6% (active)
